# Test results from paper PMC11006913.
# Assays:
# Assay in all cases: PBM; 200 nM protein, PBS
# Details in all cases: dsDNA, one strand shown
# SHOX [1] = biological target: SHOX (Homo sapiens, UniProt O15266 103-189)
# SHOX [2] = biological target: SHOX (Homo sapiens, UniProt O15266 103-189, R173C)
# NKX3-2 [3] = biological target: NKX3-2 (Homo sapiens, UniProt P78367 192-278, P234S)
# NKX3-2 [4] = biological target: NKX3-2 (Homo sapiens, UniProt P78367 192-278)
# PROP1 [5] = biological target: PROP1 (Homo sapiens, UniProt O75360 56-141)
# PROP1 [6] = biological target: PROP1 (Homo sapiens, UniProt O75360 56-141, R99H)
# PROP1 [7] = biological target: PROP1 (Homo sapiens, UniProt O75360 56-141, F88S)
# VAX1 [8] = biological target: VAX1 (Homo sapiens, UniProt Q5SQQ9 86-172)
# VAX1 [9] = biological target: VAX1 (Homo sapiens, UniProt Q5SQQ9 86-172, K157R)
# VAX1 [10] = biological target: VAX1 (Homo sapiens, UniProt Q5SQQ9 86-172, T142I)
# CRX [11] = biological target: CRX (Homo sapiens, UniProt O43186 26-111)
# HOXC9 [12] = biological target: HOXC9 (Homo sapiens, UniProt P31274 178-260, K195R)
# NKX2-6 = biological target: T1, NKX2-6 (Homo sapiens, UniProt A6NCS4 118-204, R150C)
# T1 sequence: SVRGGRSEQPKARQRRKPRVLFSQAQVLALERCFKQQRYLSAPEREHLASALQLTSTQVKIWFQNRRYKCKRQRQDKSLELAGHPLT
# CRX [13] = biological target: CRX (Homo sapiens, UniProt O43186 26-111, E42D)
# HOXC9 [14] = biological target: HOXC9 (Homo sapiens, UniProt P31274 178-260)
# PITX2 = PITX2 (Homo sapiens, UniProt Q99697 72-157)
# HOXC9 [15] = biological target: HOXC9 (Homo sapiens, UniProt P31274 178-260, R193K)
# HOXC9 [16] = biological target: HOXC9 (Homo sapiens, UniProt P31274 178-260, R222W)
# CRX [17] = biological target: CRX (Homo sapiens, UniProt O43186 26-111, R41L)
# Sequence of CRX (Homo sapiens, UniProt O43186 26-111, R41L) (O43186 26-111 R41L): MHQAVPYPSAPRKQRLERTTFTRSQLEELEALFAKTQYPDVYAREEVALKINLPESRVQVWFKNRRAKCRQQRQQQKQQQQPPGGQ
# Sequence of NKX3-2 (Homo sapiens, UniProt P78367 192-278) (P78367 192-278): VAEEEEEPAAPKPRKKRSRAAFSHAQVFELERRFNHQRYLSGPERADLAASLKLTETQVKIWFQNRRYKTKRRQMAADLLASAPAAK
# Sequence of SHOX (Homo sapiens, UniProt O15266 103-189) (O15266 103-189): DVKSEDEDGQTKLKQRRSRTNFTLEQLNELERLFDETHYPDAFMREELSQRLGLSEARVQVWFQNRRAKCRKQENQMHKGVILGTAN
# Sequence of SHOX (Homo sapiens, UniProt O15266 103-189, R173C) (O15266 103-189 R173C): as the sequence (O15266 103-189) above, with R71C counted along it
# Sequence of PROP1 (Homo sapiens, UniProt O75360 56-141, F88S) (O75360 56-141 F88S): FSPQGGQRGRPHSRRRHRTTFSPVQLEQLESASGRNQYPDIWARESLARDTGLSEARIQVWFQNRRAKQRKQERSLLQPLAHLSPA
# Sequence of NKX3-2 (Homo sapiens, UniProt P78367 192-278, P234S) (P78367 192-278 P234S): as the sequence (P78367 192-278) above, with P43S counted along it
# Sequence of PROP1 (Homo sapiens, UniProt O75360 56-141) (O75360 56-141): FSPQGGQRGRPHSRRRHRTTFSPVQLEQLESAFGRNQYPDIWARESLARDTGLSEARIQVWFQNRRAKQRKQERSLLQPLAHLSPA
# Sequence of PROP1 (Homo sapiens, UniProt O75360 56-141, R99H) (O75360 56-141 R99H): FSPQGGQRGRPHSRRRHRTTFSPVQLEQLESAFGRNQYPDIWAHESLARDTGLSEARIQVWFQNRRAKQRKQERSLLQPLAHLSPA
# Sequence of VAX1 (Homo sapiens, UniProt Q5SQQ9 86-172, K157R) (Q5SQQ9 86-172 K157R): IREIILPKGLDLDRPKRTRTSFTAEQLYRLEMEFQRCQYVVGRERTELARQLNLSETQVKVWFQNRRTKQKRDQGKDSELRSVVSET
# Sequence of VAX1 (Homo sapiens, UniProt Q5SQQ9 86-172) (Q5SQQ9 86-172): as the sequence (Q5SQQ9 86-172 K157R) above, with R72K counted along it
# Sequence of VAX1 (Homo sapiens, UniProt Q5SQQ9 86-172, T142I) (Q5SQQ9 86-172 T142I): as the sequence (Q5SQQ9 86-172 K157R) above, with T57I, R72K counted along it
# Sequence of HOXC9 (Homo sapiens, UniProt P31274 178-260) (P31274 178-260): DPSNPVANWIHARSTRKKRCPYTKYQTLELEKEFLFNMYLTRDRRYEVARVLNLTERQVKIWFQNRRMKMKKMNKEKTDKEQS
# Sequence of CRX (Homo sapiens, UniProt O43186 26-111) (O43186 26-111): as the sequence (O43186 26-111 R41L) above, with L16R counted along it
# Sequence of HOXC9 (Homo sapiens, UniProt P31274 178-260, R222W) (P31274 178-260 R222W): as the sequence (P31274 178-260) above, with R45W counted along it
# Sequence of HOXC9 (Homo sapiens, UniProt P31274 178-260, R193K) (P31274 178-260 R193K): as the sequence (P31274 178-260) above, with R16K counted along it
# Sequence of HOXC9 (Homo sapiens, UniProt P31274 178-260, K195R) (P31274 178-260 K195R): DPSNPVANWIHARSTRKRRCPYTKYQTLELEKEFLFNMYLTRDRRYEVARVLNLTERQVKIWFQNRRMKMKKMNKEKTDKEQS
# Sequence of CRX (Homo sapiens, UniProt O43186 26-111, E42D) (O43186 26-111 E42D): as the sequence (O43186 26-111 R41L) above, with L16R, E17D counted along it
sequence,measurement,setting,value
CCGGGACG,binding signal,SHOX [1],"7.24 upbm affinity estimate (log intensity, higher = more binding, comparable within an allelic series)"
same,binding signal,SHOX [2],"7.27 upbm affinity estimate (log intensity, higher = more binding, comparable within an allelic series)"
GACAGCCC,binding signal,SHOX [1],"7.16 upbm affinity estimate (log intensity, higher = more binding, comparable within an allelic series)"
same,binding signal,SHOX [2],"7.16 upbm affinity estimate (log intensity, higher = more binding, comparable within an allelic series)"
CCCTCCTC,binding signal,SHOX [1],"7.26 upbm affinity estimate (log intensity, higher = more binding, comparable within an allelic series)"
same,binding signal,SHOX [2],"7.13 upbm affinity estimate (log intensity, higher = more binding, comparable within an allelic series)"
CGGCCTCC,binding signal,SHOX [1],"6.98 upbm affinity estimate (log intensity, higher = more binding, comparable within an allelic series)"
same,binding signal,SHOX [2],"7.08 upbm affinity estimate (log intensity, higher = more binding, comparable within an allelic series)"
CCAGAGGC,binding signal,SHOX [1],"7.17 upbm affinity estimate (log intensity, higher = more binding, comparable within an allelic series)"
same,binding signal,SHOX [2],"7.18 upbm affinity estimate (log intensity, higher = more binding, comparable within an allelic series)"
CCGGGCGA,binding signal,SHOX [1],"7.31 upbm affinity estimate (log intensity, higher = more binding, comparable within an allelic series)"
same,binding signal,SHOX [2],"7.22 upbm affinity estimate (log intensity, higher = more binding, comparable within an allelic series)"
GCCTGCCA,binding signal,SHOX [1],"7.25 upbm affinity estimate (log intensity, higher = more binding, comparable within an allelic series)"
same,binding signal,SHOX [2],"7.26 upbm affinity estimate (log intensity, higher = more binding, comparable within an allelic series)"
CGCTACCC,binding signal,SHOX [1],"7.24 upbm affinity estimate (log intensity, higher = more binding, comparable within an allelic series)"
same,binding signal,SHOX [2],"7.33 upbm affinity estimate (log intensity, higher = more binding, comparable within an allelic series)"
CCGCGGCC,binding signal,SHOX [1],"7.18 upbm affinity estimate (log intensity, higher = more binding, comparable within an allelic series)"
same,binding signal,SHOX [2],"7.17 upbm affinity estimate (log intensity, higher = more binding, comparable within an allelic series)"
GCGGCGGA,binding signal,SHOX [1],"7.1 upbm affinity estimate (log intensity, higher = more binding, comparable within an allelic series)"
same,binding signal,SHOX [2],"7.11 upbm affinity estimate (log intensity, higher = more binding, comparable within an allelic series)"
CGCAGCCG,binding signal,SHOX [1],"7.02 upbm affinity estimate (log intensity, higher = more binding, comparable within an allelic series)"
same,binding signal,SHOX [2],"7.12 upbm affinity estimate (log intensity, higher = more binding, comparable within an allelic series)"
CCACCTCG,binding signal,SHOX [1],"7.13 upbm affinity estimate (log intensity, higher = more binding, comparable within an allelic series)"
same,binding signal,SHOX [2],"7.18 upbm affinity estimate (log intensity, higher = more binding, comparable within an allelic series)"
CTCCTCCC,binding signal,SHOX [1],"7.03 upbm affinity estimate (log intensity, higher = more binding, comparable within an allelic series)"
same,binding signal,SHOX [2],"7.12 upbm affinity estimate (log intensity, higher = more binding, comparable within an allelic series)"
CGGGCGTC,binding signal,SHOX [1],"7.36 upbm affinity estimate (log intensity, higher = more binding, comparable within an allelic series)"
same,binding signal,SHOX [2],"7.21 upbm affinity estimate (log intensity, higher = more binding, comparable within an allelic series)"
same,binding signal,NKX3-2 [3],"10.6 upbm affinity estimate (log intensity, higher = more binding, comparable within an allelic series)"
same,binding signal,NKX3-2 [4],"10.5 upbm affinity estimate (log intensity, higher = more binding, comparable within an allelic series)"
CCTTTCCC,binding signal,SHOX [1],"7.21 upbm affinity estimate (log intensity, higher = more binding, comparable within an allelic series)"
same,binding signal,SHOX [2],"7.11 upbm affinity estimate (log intensity, higher = more binding, comparable within an allelic series)"
same,binding signal,PROP1 [5],"6.78 upbm affinity estimate (log intensity, higher = more binding, comparable within an allelic series)"
same,binding signal,PROP1 [6],"6.87 upbm affinity estimate (log intensity, higher = more binding, comparable within an allelic series)"
same,binding signal,PROP1 [7],"6.77 upbm affinity estimate (log intensity, higher = more binding, comparable within an allelic series)"
AGCTGTCC,binding signal,SHOX [1],"7.1 upbm affinity estimate (log intensity, higher = more binding, comparable within an allelic series)"
same,binding signal,SHOX [2],"7.23 upbm affinity estimate (log intensity, higher = more binding, comparable within an allelic series)"
CACCGGGG,binding signal,SHOX [1],"7.32 upbm affinity estimate (log intensity, higher = more binding, comparable within an allelic series)"
same,binding signal,SHOX [2],"7.13 upbm affinity estimate (log intensity, higher = more binding, comparable within an allelic series)"
same,binding signal,PROP1 [5],"6.79 upbm affinity estimate (log intensity, higher = more binding, comparable within an allelic series)"
same,binding signal,PROP1 [6],"6.87 upbm affinity estimate (log intensity, higher = more binding, comparable within an allelic series)"
same,binding signal,PROP1 [7],"6.47 upbm affinity estimate (log intensity, higher = more binding, comparable within an allelic series)"
CCAGGGCG,binding signal,SHOX [1],"7.04 upbm affinity estimate (log intensity, higher = more binding, comparable within an allelic series)"
same,binding signal,SHOX [2],"7.02 upbm affinity estimate (log intensity, higher = more binding, comparable within an allelic series)"
same,binding signal,PROP1 [5],"6.67 upbm affinity estimate (log intensity, higher = more binding, comparable within an allelic series)"
same,binding signal,PROP1 [6],"6.55 upbm affinity estimate (log intensity, higher = more binding, comparable within an allelic series)"
same,binding signal,PROP1 [7],"6.42 upbm affinity estimate (log intensity, higher = more binding, comparable within an allelic series)"
same,binding signal,NKX3-2 [3],"10.3 upbm affinity estimate (log intensity, higher = more binding, comparable within an allelic series)"
same,binding signal,NKX3-2 [4],"10.2 upbm affinity estimate (log intensity, higher = more binding, comparable within an allelic series)"
ATTACCTA,binding signal,SHOX [1],"9.59 upbm affinity estimate (log intensity, higher = more binding, comparable within an allelic series)"
same,binding signal,NKX3-2 [3],"11.2 upbm affinity estimate (log intensity, higher = more binding, comparable within an allelic series)"
same,binding signal,NKX3-2 [4],"11.2 upbm affinity estimate (log intensity, higher = more binding, comparable within an allelic series)"
CCAATCAC,binding signal,SHOX [1],"8.6 upbm affinity estimate (log intensity, higher = more binding, comparable within an allelic series)"
same,binding signal,SHOX [2],"7.61 upbm affinity estimate (log intensity, higher = more binding, comparable within an allelic series)"
same,binding signal,VAX1 [8],"8.98 upbm affinity estimate (log intensity, higher = more binding, comparable within an allelic series)"
same,binding signal,VAX1 [9],"8.89 upbm affinity estimate (log intensity, higher = more binding, comparable within an allelic series)"
CCGAGGGA,binding signal,SHOX [1],"7.05 upbm affinity estimate (log intensity, higher = more binding, comparable within an allelic series)"
same,binding signal,SHOX [2],"7.2 upbm affinity estimate (log intensity, higher = more binding, comparable within an allelic series)"
same,binding signal,VAX1 [8],"7.35 upbm affinity estimate (log intensity, higher = more binding, comparable within an allelic series)"
same,binding signal,VAX1 [10],"7.23 upbm affinity estimate (log intensity, higher = more binding, comparable within an allelic series)"
same,binding signal,VAX1 [9],"7.35 upbm affinity estimate (log intensity, higher = more binding, comparable within an allelic series)"
GCCCAAGC,binding signal,SHOX [1],"7.26 upbm affinity estimate (log intensity, higher = more binding, comparable within an allelic series)"
same,binding signal,SHOX [2],"7.23 upbm affinity estimate (log intensity, higher = more binding, comparable within an allelic series)"
GGGGACCC,binding signal,CRX [11],"8.16 upbm affinity estimate (log intensity, higher = more binding, comparable within an allelic series)"
same,binding signal,HOXC9 [12],"9.36 upbm affinity estimate (log intensity, higher = more binding, comparable within an allelic series)"
same,binding signal,NKX2-6,"9.43 upbm affinity estimate (log intensity, higher = more binding, comparable within an allelic series)"
same,binding signal,CRX [13],"8.31 upbm affinity estimate (log intensity, higher = more binding, comparable within an allelic series)"
same,binding signal,HOXC9 [14],"9.5 upbm affinity estimate (log intensity, higher = more binding, comparable within an allelic series)"
same,binding signal,PITX2,"7.78 upbm affinity estimate (log intensity, higher = more binding, comparable within an allelic series)"
same,binding signal,HOXC9 [15],"9.41 upbm affinity estimate (log intensity, higher = more binding, comparable within an allelic series)"
same,binding signal,HOXC9 [16],"9.52 upbm affinity estimate (log intensity, higher = more binding, comparable within an allelic series)"
same,binding signal,CRX [17],"8.26 upbm affinity estimate (log intensity, higher = more binding, comparable within an allelic series)"
